According to PubChem BioAssay (NCATS):
Results filed as inconclusive are left out. Active and inactive are the calls of the source. Calls follow the shape of the full dose curve.

Molecular target: Peroxisome proliferator-activated receptor delta (Homo sapiens) (UniProt Q03181)
Assay: qHTS assay for small molecule agonists of peroxisome proliferator-activated receptor delta signaling (AID 588534);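 also: 0% = DMSO basal wells and 100% = positive control agonist at 10 µM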
Settings: HEK293T PPARdelta-UAS-bla, beta-lactamase ratio, 18 h; series mostly up to 76.7 µM; activation: at the top concentration
Text: NIH Chemical Genomics Center [NCGC] U.S. Environmental Protection Agency [EPA] National Institutes of Environmental Health Sciences [NIEHS] National Toxicology Program [NTP] NCGC Assay Overview The Peroxisome proliferator-activated receptors (PPARs) are lipid-activated transcription factors of the nuclear receptor superfamily with three distinct subtypes namely PPAR alpha, PPAR delta (also called PPAR beta) and PPAR gamma. All these subtypes heterodimerizes with Retinoid X receptor (RXR) and have different physiological functions. […] This role of PPAR delta implicates the potential use of its ligands in the treatment of metabolic disorders.
Compounds were screened in a titration series in 1536-well format. […] Concentration-response titration points for each compound were fitted to the Hill equation yielding concentrations of half-maximal stimulation (EC50) and maximal response (efficacy) values. qHTS protocol for PPAR-delta beta-lactamase assay in agonist mode [Step] [Parameter] [Value] [Description] 1. Reagent; 6 uL; 4000 cells/well 2. Incubation; 37 C for 5 hrs 3. Compounds; 23 nL; 0.59 nM to 92 uM 4. […] Incubation; 37 C for 18 hrs 6. Detection reagent; 1 uL of CCF4-dye 7. Incubation; RT for 2 hrs 8. Detection; Fluorescence; Envision plate reader

Sequence of Peroxisome proliferator-activated receptor delta (Homo sapiens) (Q03181 whole entry, looked up): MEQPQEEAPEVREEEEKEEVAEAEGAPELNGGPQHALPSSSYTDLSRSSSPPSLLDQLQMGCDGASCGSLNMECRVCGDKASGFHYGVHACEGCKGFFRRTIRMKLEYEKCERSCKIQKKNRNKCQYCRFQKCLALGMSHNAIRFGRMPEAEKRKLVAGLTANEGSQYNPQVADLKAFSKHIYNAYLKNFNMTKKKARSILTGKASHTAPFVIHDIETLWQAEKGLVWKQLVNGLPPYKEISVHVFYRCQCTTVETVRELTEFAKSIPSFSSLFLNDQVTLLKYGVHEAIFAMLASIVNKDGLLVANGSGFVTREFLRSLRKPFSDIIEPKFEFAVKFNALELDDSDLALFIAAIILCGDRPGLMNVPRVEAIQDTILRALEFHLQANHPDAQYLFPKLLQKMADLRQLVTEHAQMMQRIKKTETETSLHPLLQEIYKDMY

Compound | activation | outcome
OC/C(Br)=C(\Br)CO | 10.6% (inactive) | 
CCCC(C)CO (stereo not given) | 4.37% (inactive) | 
CCCCCCCC[Si](OCC)(OCC)OCC | 0.992% (inactive) | 
CC(C)S | -4.95% (inactive) | 
O=C(Cl)c1ccc([N+](=O)[O-])cc1 | -1.98% (inactive) | 
O=C=NC1CCC(CC2CCC(N=C=O)CC2)CC1 (stereo not given) | 1.82% (inactive) | 
BrC1CCC(Br)C(Br)CCC(Br)C(Br)CCC1Br (stereo not given) | 1.74% (inactive) | 
c1ccc(Nc2ccccc2)cc1 |  | inactive
CCCCOC(=O)c1ccccc1C(=O)O | 9.17% (inactive) | 
CNc1nc(=O)n(C2CCCCC2)c(=O)n1C | 0.526% (inactive) | 
CNc1ccc(O)cc1 | 0.16% (inactive) | 
COc1ccc(N)c(C)c1 | 8.91% (inactive) | 
CCSCCSP(=O)(OC)OC | 5.62% (inactive) | 
O=C1OC(=O)c2ccccc21 | -0.454% (inactive) | 
CO[Si](OC)(OC)c1ccccc1 | 1.88% (inactive) | 
CCOP(=S)(OCC)Oc1cnc2ccccc2n1 | -0.217% (inactive) | 
CCCCOC(=O)[C@@H](C)Oc1ccc(Oc2ccc(C#N)cc2F)cc1 | -9.69% (inactive) | 
CC(C)=O | 5.58% (inactive) | 
O=C(O)c1cccc(Cl)c1Cl | 2.81% (inactive) | 
CS(=O)(=O)c1cc(C(F)(F)F)ccc1C(=O)c1cnoc1C1CC1 | 0.303% (inactive) | 

Compound | activation | outcome
C=C(C)C1CC=C(C)C(OC(C)=O)C1 (stereo not given) | 4.98% (inactive) | 
CC(C)(C)C(O)/C(=C\c1ccc(Cl)cc1)n1cncn1 (stereo not given) | -4.73% (inactive) | 
Nc1c(N=Nc2ccc(S(=O)(=O)CCOS(=O)(=O)O)cc2)c(S(=O)(=O)O)cc2cc(S(=O)(=O)O)c(N=Nc3ccc(S(=O)(=O)CCOS(=O)(=O)O)cc3)c(O)c12 | 9.1% (inactive) | 
COc1c(Cl)ccc(Cl)c1C(=O)O | 0.804% (inactive) | 
C=C(C)C(=O)OCCCCCC | -3.42% (inactive) | 
COC(=O)c1c(Cl)nn(C)c1S(=O)(=O)NC(=O)Nc1nc(OC)cc(OC)n1 | 3.3% (inactive) | 
OCCOCCOCCOCCO | 0.513% (inactive) | 
C[C@H]1C[C@H]2[C@@H]3CCC4=CC(=O)C=C[C@]4(C)[C@@]3(F)[C@@H](O)C[C@]2(C)[C@@]1(O)C(=O)CO | -8.29% (inactive) | 
COC(=O)c1ccccc1S(=O)(=O)NC(=O)Nc1nc(C)nc(OC)n1 | 3.25% (inactive) | 
Brc1ccc(Oc2ccc(Br)cc2)cc1 | -3.25% (inactive) | 
O=C1OC(O)C(C(Cl)Cl)=C1Cl (stereo not given) | -14.2% (inactive) | 
CCOP(=S)(OCC)SC(CCl)N1C(=O)c2ccccc2C1=O (stereo not given) | -3.99% (inactive) | 
O=C1C=CC(=O)c2ccccc21 | -8.48% (inactive) | 
[O-][N+](=Nc1ccccc1)c1ccccc1 | 3.46% (inactive) | 
CC1(C)[C@H](C=C(Cl)Cl)[C@H]1C(=O)O[C@H](C#N)c1ccc(F)c(Oc2ccccc2)c1 |  | inactive
COc1cc(OC)nc(NC(=O)NS(=O)(=O)c2cc(NC=O)ccc2C(=O)N(C)C)n1 | -6.84% (inactive) | 
c1ccc2c(c1)ccc1ncccc12 | 2.37% (inactive) | 
CCCCC/C=C/C=C/C=O |  | inactive
O=P(Oc1ccccc1)(Oc1ccccc1)Oc1ccccc1 | -4.65% (inactive) | 
CC(=O)OC(C)(C)C1CC=C(C)CC1 (stereo not given) | -1.79% (inactive) | 
